How the values were obtained:
Test in all cases: DAPPL (digital affinity profiling via proximity ligation, sequencing); 10 mM Tris-HCl pH 7.5, 50 mM NaCl, 1 mM DTT, 4% glycerol, room temperature, 30 min; GST-TFs on glutathione beads, 16-mer random dsDNA library, 0.1% formaldehyde crosslink after washing; high values mean tight binding
FLI1 = target: T1, FLI1 (Homo sapiens, UniProt Q01543 1-452); conditions: protein: recombinant; tags: N-terminal GST; dsDNA, one strand shown
T1 sequence: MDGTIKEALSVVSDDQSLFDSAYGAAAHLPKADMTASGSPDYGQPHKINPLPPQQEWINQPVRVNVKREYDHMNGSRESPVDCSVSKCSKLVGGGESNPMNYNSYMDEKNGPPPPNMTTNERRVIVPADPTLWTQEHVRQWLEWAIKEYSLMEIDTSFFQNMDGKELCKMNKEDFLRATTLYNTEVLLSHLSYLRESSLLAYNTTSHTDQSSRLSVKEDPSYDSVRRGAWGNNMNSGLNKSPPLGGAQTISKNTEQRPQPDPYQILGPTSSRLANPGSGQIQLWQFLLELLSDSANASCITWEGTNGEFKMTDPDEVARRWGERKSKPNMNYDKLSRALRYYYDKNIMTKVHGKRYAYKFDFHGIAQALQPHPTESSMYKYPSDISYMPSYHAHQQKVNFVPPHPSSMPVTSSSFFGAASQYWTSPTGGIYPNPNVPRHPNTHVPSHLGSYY
Summary of the method: (§1)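 After expression in yeast as GST fusions, human transcription factors were bound to glutathione beads, DNA-barcoded and mixed with a tag-only sample. The pools were incubated with 200 nmole of a 16-mer random double-stranded DNA library in Tris/NaCl/DTT/glycerol buffer (30 min, room temperature), washed and crosslinked with 0.1% formaldehyde. Proximity ligation with BsaI/T4 ligase ran for 1 h at 37 °C, before PCR amplification and sequencing on an Illumina NextSeq500. Binding signal is a hexamer's read frequency for a factor divided by its frequency for the tag-only sample.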

ELK1 = target: T2, ELK1 (Homo sapiens, UniProt P19419 1-428); conditions: protein: recombinant; tags: N-terminal GST; dsDNA, one strand shown
T2 sequence: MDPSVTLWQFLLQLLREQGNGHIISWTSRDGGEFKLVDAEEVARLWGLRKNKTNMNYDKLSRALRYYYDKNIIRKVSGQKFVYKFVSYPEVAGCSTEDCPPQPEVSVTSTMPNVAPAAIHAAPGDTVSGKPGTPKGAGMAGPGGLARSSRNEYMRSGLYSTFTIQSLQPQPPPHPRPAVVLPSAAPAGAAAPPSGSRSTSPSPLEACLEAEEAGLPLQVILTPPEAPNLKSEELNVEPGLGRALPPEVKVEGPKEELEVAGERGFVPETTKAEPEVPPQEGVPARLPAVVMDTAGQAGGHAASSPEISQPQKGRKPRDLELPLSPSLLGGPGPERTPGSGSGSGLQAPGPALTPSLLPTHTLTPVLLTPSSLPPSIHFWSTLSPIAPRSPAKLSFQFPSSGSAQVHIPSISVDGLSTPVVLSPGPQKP
Summary of the method: as §1

GABPA = target: T3, GABPA (Homo sapiens, UniProt Q06546 1-454); conditions: protein: recombinant; tags: N-terminal GST; dsDNA, one strand shown
T3 sequence: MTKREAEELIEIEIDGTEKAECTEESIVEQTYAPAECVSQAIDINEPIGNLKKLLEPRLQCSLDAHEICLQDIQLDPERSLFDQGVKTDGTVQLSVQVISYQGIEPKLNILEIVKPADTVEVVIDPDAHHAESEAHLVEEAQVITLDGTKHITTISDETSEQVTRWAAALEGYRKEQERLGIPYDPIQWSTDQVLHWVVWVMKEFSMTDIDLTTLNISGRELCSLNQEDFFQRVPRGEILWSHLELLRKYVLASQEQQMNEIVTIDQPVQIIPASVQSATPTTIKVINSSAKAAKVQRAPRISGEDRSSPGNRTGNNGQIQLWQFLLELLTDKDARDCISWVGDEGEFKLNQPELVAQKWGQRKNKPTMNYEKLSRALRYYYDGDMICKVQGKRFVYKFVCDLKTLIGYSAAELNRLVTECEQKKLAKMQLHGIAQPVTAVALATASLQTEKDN
Summary of the method: as §1

ERG = target: T4, ERG (Homo sapiens, UniProt P11308 1-479); conditions: protein: recombinant; tags: N-terminal GST; dsDNA, one strand shown
T4 sequence: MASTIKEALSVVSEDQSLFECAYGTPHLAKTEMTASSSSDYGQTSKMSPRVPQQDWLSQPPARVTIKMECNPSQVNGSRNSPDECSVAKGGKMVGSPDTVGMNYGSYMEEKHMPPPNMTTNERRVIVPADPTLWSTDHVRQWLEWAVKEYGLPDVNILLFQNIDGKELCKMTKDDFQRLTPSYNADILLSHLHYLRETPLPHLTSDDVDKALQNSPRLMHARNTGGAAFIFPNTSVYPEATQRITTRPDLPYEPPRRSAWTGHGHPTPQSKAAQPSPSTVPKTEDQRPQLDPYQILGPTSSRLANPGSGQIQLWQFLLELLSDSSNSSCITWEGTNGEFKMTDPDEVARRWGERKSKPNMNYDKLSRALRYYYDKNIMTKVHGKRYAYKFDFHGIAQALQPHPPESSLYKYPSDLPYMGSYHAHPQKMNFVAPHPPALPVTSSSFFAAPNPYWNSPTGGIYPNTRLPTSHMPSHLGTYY
Summary of the method: as §1

ELF1 = ELF1 (Homo sapiens, UniProt P32519 1-619); conditions: protein: recombinant; tags: N-terminal GST; dsDNA, one strand shown
Summary of the method: as §1

EHF = target: T5, EHF (Homo sapiens, UniProt Q9NZC4 1-300); conditions: protein: recombinant; tags: N-terminal GST; dsDNA, one strand shown
T5 sequence: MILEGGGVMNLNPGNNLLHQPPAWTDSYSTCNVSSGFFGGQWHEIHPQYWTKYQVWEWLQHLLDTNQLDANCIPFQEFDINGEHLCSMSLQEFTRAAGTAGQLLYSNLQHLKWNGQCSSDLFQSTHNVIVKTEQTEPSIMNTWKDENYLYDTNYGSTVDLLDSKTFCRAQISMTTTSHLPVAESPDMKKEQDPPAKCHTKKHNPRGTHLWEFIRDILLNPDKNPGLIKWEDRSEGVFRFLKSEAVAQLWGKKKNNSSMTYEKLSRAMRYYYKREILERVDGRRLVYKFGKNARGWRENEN
Summary of the method: as §1

SPI1 = SPI1 (Homo sapiens, UniProt P17947 1-270); conditions: protein: recombinant; tags: N-terminal GST; dsDNA, one strand shown
Summary of the method: as §1

SPIB = SPIB (Homo sapiens, UniProt Q01892 1-262); conditions: protein: recombinant; tags: N-terminal GST; dsDNA, one strand shown
Summary of the method: as §1

ELK3 = target: T6, ELK3 (Homo sapiens, UniProt P41970 1-407); conditions: protein: recombinant; tags: N-terminal GST; dsDNA, one strand shown
T6 sequence: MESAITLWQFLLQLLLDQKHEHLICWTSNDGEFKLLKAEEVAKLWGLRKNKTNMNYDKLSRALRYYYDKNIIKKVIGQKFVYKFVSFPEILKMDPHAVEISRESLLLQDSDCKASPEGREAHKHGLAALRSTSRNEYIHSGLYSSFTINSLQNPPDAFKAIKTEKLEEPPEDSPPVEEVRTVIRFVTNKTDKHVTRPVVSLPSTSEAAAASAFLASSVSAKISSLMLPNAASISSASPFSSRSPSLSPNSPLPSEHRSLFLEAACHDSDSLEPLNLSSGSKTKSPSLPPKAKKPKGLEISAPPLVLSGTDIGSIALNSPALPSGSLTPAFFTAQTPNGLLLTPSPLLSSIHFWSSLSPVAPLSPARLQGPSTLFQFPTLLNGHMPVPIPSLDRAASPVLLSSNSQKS
Summary of the method: as §1

FEV = target: T7, FEV (Homo sapiens, UniProt Q99581 1-238); conditions: protein: recombinant; tags: N-terminal GST; dsDNA, one strand shown
T7 sequence: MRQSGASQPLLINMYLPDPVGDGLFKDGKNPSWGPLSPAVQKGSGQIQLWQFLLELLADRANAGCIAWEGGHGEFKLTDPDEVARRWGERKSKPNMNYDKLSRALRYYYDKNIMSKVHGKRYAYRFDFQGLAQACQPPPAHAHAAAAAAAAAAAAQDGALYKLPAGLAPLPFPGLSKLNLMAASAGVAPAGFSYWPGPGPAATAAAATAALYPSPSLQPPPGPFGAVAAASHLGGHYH
Summary of the method: as §1

ETV5 = ETV5 (Homo sapiens, UniProt P41161 1-510); conditions: protein: recombinant; tags: N-terminal GST; dsDNA, one strand shown
Summary of the method: as §1

HSF1 = HSF1 (Homo sapiens, UniProt Q00613 1-529); conditions: protein: recombinant; tags: N-terminal GST; chain copies: 3; dsDNA, one strand shown
Summary of the method: as §1

SPIC = target: T8, SPIC (Homo sapiens, UniProt Q8N5J4 1-248); conditions: protein: recombinant; tags: N-terminal GST; dsDNA, one strand shown
T8 sequence: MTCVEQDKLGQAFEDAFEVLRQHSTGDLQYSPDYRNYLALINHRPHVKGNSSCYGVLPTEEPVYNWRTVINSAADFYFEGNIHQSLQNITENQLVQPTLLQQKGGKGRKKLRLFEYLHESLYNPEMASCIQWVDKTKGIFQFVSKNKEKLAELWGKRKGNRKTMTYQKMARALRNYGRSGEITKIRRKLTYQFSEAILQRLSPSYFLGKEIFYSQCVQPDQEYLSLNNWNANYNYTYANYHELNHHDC
Summary of the method: as §1

ELF4 = ELF4 (Homo sapiens, UniProt Q99607 1-663); conditions: protein: recombinant; tags: N-terminal GST; dsDNA, one strand shown
Summary of the method: as §1

ELK4 = target: T9, ELK4 (Homo sapiens, UniProt P28324-2 1-405); conditions: protein: recombinant; tags: N-terminal GST; dsDNA, one strand shown
T9 sequence: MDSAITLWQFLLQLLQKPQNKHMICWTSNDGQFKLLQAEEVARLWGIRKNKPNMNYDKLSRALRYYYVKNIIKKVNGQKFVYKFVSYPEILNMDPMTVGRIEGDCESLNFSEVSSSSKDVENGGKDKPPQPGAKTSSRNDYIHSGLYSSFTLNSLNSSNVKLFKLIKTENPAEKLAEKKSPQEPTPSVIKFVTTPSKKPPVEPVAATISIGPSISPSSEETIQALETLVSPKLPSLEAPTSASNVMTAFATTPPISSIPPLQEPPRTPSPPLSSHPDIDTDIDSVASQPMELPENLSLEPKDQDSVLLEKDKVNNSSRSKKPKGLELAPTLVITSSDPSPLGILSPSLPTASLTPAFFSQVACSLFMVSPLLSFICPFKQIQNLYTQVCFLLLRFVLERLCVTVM
Summary of the method: as §1

ETV2 = target: T10, ETV2 (Homo sapiens, UniProt O00321 1-342); conditions: protein: recombinant; tags: N-terminal GST; dsDNA, one strand shown
T10 sequence: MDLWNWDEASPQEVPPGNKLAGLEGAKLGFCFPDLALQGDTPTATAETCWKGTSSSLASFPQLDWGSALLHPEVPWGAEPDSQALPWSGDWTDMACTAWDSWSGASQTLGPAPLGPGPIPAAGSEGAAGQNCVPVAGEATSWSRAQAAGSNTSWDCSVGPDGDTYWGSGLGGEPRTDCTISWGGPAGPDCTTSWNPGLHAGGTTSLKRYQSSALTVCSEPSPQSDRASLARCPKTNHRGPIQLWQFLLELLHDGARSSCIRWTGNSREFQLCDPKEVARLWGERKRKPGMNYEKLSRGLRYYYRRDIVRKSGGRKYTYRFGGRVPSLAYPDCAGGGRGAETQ
Summary of the method: as §1

ELF3 = target: T11, ELF3 (Homo sapiens, UniProt P78545 1-371); conditions: protein: recombinant; tags: N-terminal GST; dsDNA, one strand shown
T11 sequence: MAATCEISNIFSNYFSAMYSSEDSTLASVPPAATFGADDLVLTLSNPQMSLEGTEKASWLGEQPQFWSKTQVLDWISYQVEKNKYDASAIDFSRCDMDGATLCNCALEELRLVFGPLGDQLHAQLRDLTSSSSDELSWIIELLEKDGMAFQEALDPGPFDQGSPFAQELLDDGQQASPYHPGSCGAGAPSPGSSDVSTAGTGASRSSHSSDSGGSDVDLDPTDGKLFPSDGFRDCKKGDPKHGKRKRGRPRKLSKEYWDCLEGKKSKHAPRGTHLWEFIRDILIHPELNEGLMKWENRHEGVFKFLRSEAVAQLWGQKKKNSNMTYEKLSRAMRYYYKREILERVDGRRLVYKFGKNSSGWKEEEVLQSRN
Summary of the method: as §1

CRX = CRX (Homo sapiens, UniProt O43186 1-299); conditions: protein: recombinant; tags: N-terminal GST; dsDNA, one strand shown
Summary of the method: as §1

ETV1 = ETV1 (Homo sapiens, UniProt P50549 1-477); conditions: protein: recombinant; tags: N-terminal GST; dsDNA, one strand shown
Summary of the method: as §1

Sequence of ELF1 (P32519 whole entry): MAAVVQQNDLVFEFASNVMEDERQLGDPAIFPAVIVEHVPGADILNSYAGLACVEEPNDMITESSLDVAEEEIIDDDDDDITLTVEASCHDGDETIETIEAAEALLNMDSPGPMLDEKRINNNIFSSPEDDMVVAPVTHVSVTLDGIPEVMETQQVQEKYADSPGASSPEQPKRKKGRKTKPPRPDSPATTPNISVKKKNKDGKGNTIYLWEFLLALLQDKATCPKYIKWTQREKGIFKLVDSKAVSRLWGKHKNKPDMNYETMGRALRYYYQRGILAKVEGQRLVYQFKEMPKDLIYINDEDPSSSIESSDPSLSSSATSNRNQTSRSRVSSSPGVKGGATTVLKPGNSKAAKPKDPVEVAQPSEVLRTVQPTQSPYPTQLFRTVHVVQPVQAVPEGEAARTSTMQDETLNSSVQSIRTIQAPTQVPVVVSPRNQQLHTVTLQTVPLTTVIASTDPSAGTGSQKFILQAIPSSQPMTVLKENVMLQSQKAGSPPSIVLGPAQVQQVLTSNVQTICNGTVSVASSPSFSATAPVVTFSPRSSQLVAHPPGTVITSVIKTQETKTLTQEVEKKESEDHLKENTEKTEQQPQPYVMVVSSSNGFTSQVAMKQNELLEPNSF
Sequence of ETV5 (P41161 whole entry): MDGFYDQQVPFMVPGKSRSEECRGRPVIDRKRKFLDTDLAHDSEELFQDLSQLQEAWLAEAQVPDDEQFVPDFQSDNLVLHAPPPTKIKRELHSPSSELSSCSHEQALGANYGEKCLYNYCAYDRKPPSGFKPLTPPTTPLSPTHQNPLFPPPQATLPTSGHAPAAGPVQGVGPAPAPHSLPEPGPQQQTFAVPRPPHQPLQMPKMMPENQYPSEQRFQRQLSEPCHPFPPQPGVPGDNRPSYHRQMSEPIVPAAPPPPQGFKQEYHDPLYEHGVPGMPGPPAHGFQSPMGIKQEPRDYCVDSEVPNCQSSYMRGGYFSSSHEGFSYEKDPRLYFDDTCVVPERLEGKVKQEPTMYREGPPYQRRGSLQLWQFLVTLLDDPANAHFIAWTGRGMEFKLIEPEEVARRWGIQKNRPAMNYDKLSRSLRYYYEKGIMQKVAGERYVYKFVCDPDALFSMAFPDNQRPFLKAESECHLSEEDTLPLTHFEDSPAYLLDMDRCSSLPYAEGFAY
Sequence of CRX (O43186 whole entry): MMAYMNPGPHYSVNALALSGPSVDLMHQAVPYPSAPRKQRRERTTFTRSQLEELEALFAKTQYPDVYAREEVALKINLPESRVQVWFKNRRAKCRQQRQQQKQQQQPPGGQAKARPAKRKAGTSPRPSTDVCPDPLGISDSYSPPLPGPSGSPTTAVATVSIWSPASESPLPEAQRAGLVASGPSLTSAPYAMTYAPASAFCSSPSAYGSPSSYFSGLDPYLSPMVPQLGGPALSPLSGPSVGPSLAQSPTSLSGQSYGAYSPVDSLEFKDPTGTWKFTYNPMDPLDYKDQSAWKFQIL
Sequence of HSF1 (Q00613 whole entry): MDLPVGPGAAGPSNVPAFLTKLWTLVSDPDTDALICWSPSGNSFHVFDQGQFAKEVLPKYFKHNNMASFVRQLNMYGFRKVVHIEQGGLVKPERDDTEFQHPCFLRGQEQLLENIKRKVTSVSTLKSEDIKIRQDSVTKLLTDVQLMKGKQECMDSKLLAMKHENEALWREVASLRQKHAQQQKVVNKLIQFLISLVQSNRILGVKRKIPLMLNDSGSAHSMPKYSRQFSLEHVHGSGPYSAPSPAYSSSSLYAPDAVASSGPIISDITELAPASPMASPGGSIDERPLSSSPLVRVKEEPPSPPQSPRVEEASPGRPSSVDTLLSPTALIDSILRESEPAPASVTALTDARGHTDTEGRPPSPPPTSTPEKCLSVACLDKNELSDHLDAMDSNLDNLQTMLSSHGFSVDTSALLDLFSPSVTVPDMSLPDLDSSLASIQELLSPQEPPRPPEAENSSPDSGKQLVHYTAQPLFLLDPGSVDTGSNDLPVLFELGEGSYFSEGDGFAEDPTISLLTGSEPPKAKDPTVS
Sequence of ELF4 (Q99607 whole entry): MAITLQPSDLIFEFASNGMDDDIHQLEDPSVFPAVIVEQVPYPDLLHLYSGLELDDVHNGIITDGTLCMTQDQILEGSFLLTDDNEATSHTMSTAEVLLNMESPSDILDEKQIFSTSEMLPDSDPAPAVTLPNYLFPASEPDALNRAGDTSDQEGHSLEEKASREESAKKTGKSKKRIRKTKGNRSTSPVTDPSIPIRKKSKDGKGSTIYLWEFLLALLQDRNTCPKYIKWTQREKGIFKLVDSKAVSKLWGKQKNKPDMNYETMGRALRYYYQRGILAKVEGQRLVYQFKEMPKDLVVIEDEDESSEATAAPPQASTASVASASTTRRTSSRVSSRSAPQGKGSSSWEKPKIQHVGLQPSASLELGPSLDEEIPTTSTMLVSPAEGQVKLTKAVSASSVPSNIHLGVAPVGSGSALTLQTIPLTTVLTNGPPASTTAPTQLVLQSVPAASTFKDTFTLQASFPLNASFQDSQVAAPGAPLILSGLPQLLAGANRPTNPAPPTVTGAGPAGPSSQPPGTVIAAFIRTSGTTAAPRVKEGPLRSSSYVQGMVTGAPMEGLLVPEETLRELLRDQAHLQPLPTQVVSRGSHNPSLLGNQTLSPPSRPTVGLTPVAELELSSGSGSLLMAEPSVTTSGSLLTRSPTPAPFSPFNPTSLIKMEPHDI
Sequence of ETV1 (P50549 whole entry): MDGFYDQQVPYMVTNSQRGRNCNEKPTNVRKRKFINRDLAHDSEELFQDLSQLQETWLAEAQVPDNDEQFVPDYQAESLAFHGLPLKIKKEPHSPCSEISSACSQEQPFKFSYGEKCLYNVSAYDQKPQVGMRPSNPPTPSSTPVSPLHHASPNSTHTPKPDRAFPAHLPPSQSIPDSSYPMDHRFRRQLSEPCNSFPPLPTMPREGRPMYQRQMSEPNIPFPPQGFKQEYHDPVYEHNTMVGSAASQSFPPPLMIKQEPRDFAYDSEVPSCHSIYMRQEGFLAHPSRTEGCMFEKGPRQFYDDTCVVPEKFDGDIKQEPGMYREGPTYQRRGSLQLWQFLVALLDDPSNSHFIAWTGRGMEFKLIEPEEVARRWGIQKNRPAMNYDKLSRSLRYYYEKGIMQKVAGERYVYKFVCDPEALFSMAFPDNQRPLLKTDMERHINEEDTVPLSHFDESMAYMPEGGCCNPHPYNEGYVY
Sequence of SPIB (Q01892 whole entry): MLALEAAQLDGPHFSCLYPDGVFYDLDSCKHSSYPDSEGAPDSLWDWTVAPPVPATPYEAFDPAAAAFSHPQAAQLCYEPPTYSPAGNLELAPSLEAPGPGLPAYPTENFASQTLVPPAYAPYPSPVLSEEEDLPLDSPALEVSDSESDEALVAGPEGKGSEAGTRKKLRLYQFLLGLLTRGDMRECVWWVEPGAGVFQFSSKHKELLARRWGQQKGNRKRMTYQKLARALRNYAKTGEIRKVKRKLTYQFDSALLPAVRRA

TTTCCT was tested, and the binding signal (FLI1) was 2.49 fold enrichment (6-mer frequency, TF over GST control), the binding signal (ELK1) was 2.32 fold enrichment (6-mer frequency, TF over GST control) and the binding signal (GABPA) was 2.32 fold enrichment (6-mer frequency, TF over GST control). The binding signal (ERG) was 2.72 fold enrichment (6-mer frequency, TF over GST control), the binding signal (ELF1) was 2.19 fold enrichment (6-mer frequency, TF over GST control) and the binding signal (EHF) was 2.4 fold enrichment (6-mer frequency, TF over GST control). For the same sequence, the binding signal (SPI1) was 2.33 fold enrichment (6-mer frequency, TF over GST control), the binding signal (SPIB) was 2.52 fold enrichment (6-mer frequency, TF over GST control) and the binding signal (ELK3) was 2.53 fold enrichment (6-mer frequency, TF over GST control). For the same sequence, the binding signal (FEV) was 2.34 fold enrichment (6-mer frequency, TF over GST control), the binding signal (ETV5) was 2.73 fold enrichment (6-mer frequency, TF over GST control) and the binding signal (HSF1) was 1.73 fold enrichment (6-mer frequency, TF over GST control). The binding signal (SPIC) was 2.42 fold enrichment (6-mer frequency, TF over GST control), the binding signal (ELF4) was 2.19 fold enrichment (6-mer frequency, TF over GST control) and the binding signal (ELK4) was 2.04 fold enrichment (6-mer frequency, TF over GST control). The binding signal (ETV2) was 2.49 fold enrichment (6-mer frequency, TF over GST control), the binding signal (ELF3) was 2.44 fold enrichment (6-mer frequency, TF over GST control) and the binding signal (CRX) was 1.56 fold enrichment (6-mer frequency, TF over GST control). The binding signal (ETV1) was 2.43 fold enrichment (6-mer frequency, TF over GST control).
